Records with an inconclusive call do not appear. Active and inactive are the calls of the source. The call rests on the fitted dose curve; in most records, active means well fitted activation curve with a large enough effect; inconclusive means small, poorly fitted or top-dose-only effect; inactive means no such curve, though single readings can be large or run the other way.
assay: Activators of T cell receptors: Hit Validation; settings: primary human leukocytes, cytokine release by HTRF, 48 h, TCR-stimulated with anti-CD3 beads; series mostly up to 46.1 µM; activation: at the top concentration; on activation: 0% is about no effect
In short: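 Primary human leukocytes incubated 48 hr with anti-CD3 beads plus compound, without co-stimulation. Secreted IL-2 quantified by HTRF (europium cryptate donor, d2 acceptor, 665 nm emission).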
Potency means the concentration at half of the fitted maximal effect.

activation, inactive:
Cc1ccc(C(CC(=O)O)Nc2nc(N3CCOCC3)nc(N3CCOCC3)n2)cc1 (configuration not stated) 9.58%, COc1cc(N)c(Cl)cc1C(=O)N[C@H]1CCN(CCCOc2ccc(F)cc2)C[C@H]1OC -8.52%, COc1cc(/C=C/C(=O)OCc2csc(CC(=O)Nc3ccc(C)cc3)n2)ccc1OCC#N -4.15%, COc1ccccc1CC(=O)NNC(=O)CN(C)S(=O)(=O)c1ccc(Cl)cc1 2.12%, O=C(Cn1ncc(Cl)c(Cl)c1=O)NCC1CCCCC1 14%, COc1ccc(C(=O)Nc2cccc(NC(C)=O)c2)cc1OC -37.1%, COc1ccc(CN2CCN(C(=O)c3cc(C4CC4)nn3-c3ccccc3)CC2)cc1F 3.73%, O=C(COC(=O)C1CCN(c2ccc(C(F)(F)F)cn2)CC1)NCc1ccccc1 0.738%, CN(C)CCCN1c2ccccc2Sc2ccc(Cl)cc21 8.87%, C=C(C)C(=O)OCC(C)C 1.15%, O=C1/C(=C/c2cccnc2)SC(=S)N1Cc1ccco1 8.63%, CC(C)NS(=O)(=O)c1ccc(NC(=O)C(C)OC(=O)C2CCC2)cc1 (configuration not stated) 3.75%, Cc1cc(Cl)ccc1OCC(=O)OCC(=O)Nc1cccnc1Cl 4.56%, Cc1cc(NC(=O)CN2C(=O)NC(CC(C)C)C2=O)ccc1Br (configuration not stated) 0.93%, Cc1n[nH]c(C)c1S(=O)(=O)N1CCCC(C(=O)Nc2nccs2)C1 (configuration not stated) -0.963%, CC(C)NC(=O)CCCn1c(=S)[nH]c2cc3c(cc2c1=O)OCO3 1.07%, Cc1ccc(NC(=O)C2CC(=O)N(Cc3ccco3)C2)cc1 (configuration not stated) 1.44%, COc1ccccc1C(=O)NCCC(=O)N1CCN(S(=O)(=O)c2cccc(Cl)c2)CC1 3.72%, CCOc1cc(/C=N/NC(=S)Nc2ccccc2C(F)(F)F)ccc1OCC(=O)N1CCOCC1 5.35%, O=C(CCCN=C1NS(=O)(=O)c2ccccc21)Nc1ccc(Cl)cc1 5.26%, CCOc1cc(/C=N/O)cc(Br)c1OCC(=O)NCc1ccccc1 8.09%, Cc1noc(C)c1C(=O)OC(C)C(=O)N1CCc2ccccc21 (configuration not stated) 4.82%, CN(C)c1ccc(N/C(N)=N/c2nc(C(F)(F)F)cc(C(F)(F)F)n2)cc1 4.85%, COc1ccc(N(C)S(=O)(=O)c2cccc(C(=O)N3CCN(Cc4ccc5c(c4)OCO5)CC3)c2)cc1 4.52%, CC(=O)c1cccc(NC(=O)C(C)OC(=O)c2cccc(S(=O)(=O)N3CCN(C)CC3)c2)c1 (configuration not stated) 8.26%

Potency, active:
O=C(O)c1ccccc1-c1c2cc(I)c(=O)c(I)c-2oc2c(I)c(O)c(I)cc12 0.996 µM, S=c1[nH]c2ccccc2n2c(=S)[nH]nc12 11.2 µM

Source: PubChem BioAssay AID624298 (National Center for Advancing Translational Sciences (NCATS), 2012)
